Results published in PubChem BioAssay (NCATS).
Inconclusive results are not listed. A call without a number means that no potency is given here. Activity calls are given as the source filed them. Calls come from the whole dose curve; as a rule, active = well fitted curve in the direction sought with a large enough effect; inconclusive = small, poorly fitted or top-dose-only effect, or another doubt; inactive = no such curve, though single readings can be large; an effect the other way counts as inactive or inconclusive.

How the values were obtained:
[1] = molecular target: Aldehyde dehydrogenase, mitochondrial (Homo sapiens) (UniProt P05091); experiment: qHTS for Inhibitors of the Aldehyde Dehydrogenase Family (ALDH2) Primary screen (AID 2061308); note: nearly all actives have a fitted effect of over 55% in size
[2] = molecular target: Retinaldehyde dehydrogenase 3 (Homo sapiens) (UniProt P47895); experiment: qHTS for Inhibitors of the Aldehyde Dehydrogenase Family (ALDH1A3) Primary screen (AID 2061315)

SMILES	Potency [1]	Potency [2]
Cc1ccc(OCCn2c(CCNC(=O)/C=C/c3ccccc3Br)nc3ccccc32)cc1	inactive	inactive
CC(C)(C)OC(=O)N[C@@H](Cc1ccc(O[S+](=O)([O-])c2cccc3cnccc23)cc1)C(=O)Nc1ccc(-c2ccccc2)cc1	inactive	inactive
Cc1cc(C)nc(NC(=S)N2CCN(c3ncccc3C(F)(F)F)CC2)c1	inactive	inactive
CC(C)CCn1c(CN2CCN(C(=O)C(C)C)CC2)nc2c1c(=O)n(C)c(=O)n2C	inactive	inactive
COc1cc(Cl)c(C)cc1NC(=O)C(OC(=O)CNC(=O)c1ccccc1)c1ccccc1 (stereo not given)	inactive	inactive
O=S(=O)(c1ccc2c(c1)OCCO2)N1CCN(S(=O)(=O)c2cccs2)CC1	inactive	inactive
CC1(C)CC(=O)C2=C(C1)NC(=S)NC2c1cccc(O)c1 (stereo not given)	inactive	inactive
FC(F)(F)c1cccc(N2CCN(C(=S)Nc3ccccn3)CC2)c1	inactive	inactive
O=C(NCc1ccccc1)Nc1ncnc2c1C(c1ccccc1)c1c(ccc3ccccc13)O2 (stereo not given)	inactive	inactive
CC(C)c1ccc(NC(=O)c2cccs2)c(-c2nc3ccccc3[nH]c2=O)c1	inactive	inactive
CC(O)c1ccc(-c2ccc3ncnc(NCCc4cnc[nH]4)c3c2)o1 (stereo not given)	inactive	inactive
Cc1ccc(Cl)cc1NC(=O)c1nc[nH]c1C(=O)Nc1nc2ccccc2[nH]1	inactive	inactive
COc1ccc(C2=Nn3c(nnc3-c3ccc(OC)cc3OC)SC2)c(OC)c1	inactive	inactive
Cc1ccc(NC(=O)CN2C(=O)N/C(=C\c3cccn3-c3cccc(-c4nn[nH]n4)c3)C2=O)cc1	inactive	inactive
O=C1c2ccccc2C(=O)N1c1cccc(O)c1	inactive	inactive
Cc1cccc(-n2cnc3cc(C(=O)N4CCCC(c5ccccc5)C4)ccc32)c1 (stereo not given)	inactive	inactive
Cc1cc(C)nc(NC(=S)N2CCN(c3ccncc3)CC2)c1	inactive	inactive
COc1cc(O)c(C(CC(=O)N2CC(C)CC(C)C2)c2ccc3c(c2)OCCO3)c(OC)c1 (stereo not given)	inactive	inactive
Cc1ccc(-c2nc(NCC(=O)Nc3cccc(C(=O)O)c3)c3ccccc3n2)cc1	inactive	inactive
CC(=O)Nc1nc(C)c(-c2nc(N3CCCC(O)C3)no2)s1 (stereo not given)	inactive	inactive
CCOC(=O)c1cnc2ccc(-c3cncc(NS(=O)(=O)c4ccccc4)c3)cn12	inactive	inactive
O=C(NCc1ccccc1)n1cc(P(=S)(c2ccccc2)c2ccccc2)c2ccccc21	inactive	inactive

SMILES	Potency [1]	Potency [2]
O=C(CNC(=O)c1ccc2cc[nH]c2c1)OC(C(=O)Nc1cc(C(F)(F)F)ccc1Cl)c1ccccc1 (stereo not given)	inactive	inactive
Cn1cnc(CN=C2NC3=C(C(=O)CCC3)C(c3[nH]ncc3Cl)N2)c1 (stereo not given)	inactive	inactive
Cc1cn([C@H]2C[C@H](N[S+](=O)([O-])Cc3ccc([N+](=O)[O-])cc3)[C@@H](CO)O2)c(=O)[nH]c1=O	inactive	inactive
O=[S+]([O-])(Nc1ccc(-c2ccccc2)cc1)c1ccc(NCc2ccc(Cl)cc2O)cc1	inactive	inactive
CCN(Cc1sccc1C)c1ncnc2ccc(-c3ccc4c(c3)OCO4)cc12	inactive	inactive
Cc1cc(C)nc(Nc2nnc(N3CCN(c4cccc(C(F)(F)F)c4)CC3)s2)c1	inactive	inactive
O=C1CCCC2=C1C(c1[nH]ncc1Cl)N=C(Nc1nc3cccc(Cl)c3o1)N2 (stereo not given)	inactive	inactive
Cc1nnc(-c2cnn(C)c2N)n1CCCc1cccnc1	inactive	inactive
Cc1cc(C)nc(NC(=S)N2CCN(c3cnccn3)CC2)c1	inactive	inactive
C=C(C(=O)O)[C@@H]1CC[C@@]2(C)CC[C@H](O)[C@@]2(C(C)=O)C1	inactive	inactive
CCCCN(C)C(=O)Cn1nc(-c2ccccc2C)ccc1=O	inactive	inactive
Cc1csc(CNc2ncnc3ccc(-c4ccco4)cc23)c1	inactive	inactive
CCOC(=O)c1ccc(-n2cnc3cc(C(=O)N4CCCCC4)ccc32)cc1	inactive	inactive
CC1=C(C(=O)Nc2ccon2)C2(CCCC2)N=C(Nc2nc3ccccc3o2)N1	inactive	inactive
CN(C)CCCCC(=O)Nc1ccc(NC(=S)NC(=O)c2ccc(C(C)(C)C)cc2)cc1	inactive	inactive
Oc1ccc(CNc2ccc3ccccc3n2)c2cccnc12	inactive	inactive
COc1ccc(C2=Nn3c(nnc3-c3ccccc3Cl)SC2)cc1OC	inactive	inactive
COCCNc1nc(C)nc2c1nc(-c1ccccc1)n2CCN1CCCC1	inactive	inactive
O=C1CCCC2=C1C(c1[nH]ncc1Cl)N=C(Nc1nc3ccccc3s1)N2 (stereo not given)	inactive	inactive
CCCn1c(C)nc2c(N3CCOCC3)nc(C)nc21	inactive	inactive
Cc1nc(CN=C2NC3=C(C(=O)CCC3)C(c3[nH]ncc3Cl)N2)cs1 (stereo not given)	inactive	inactive
Cc1ccc(S(=O)(=O)n2cc(C(=O)Nc3nc(-c4ccccc4)cs3)c3ccccc32)cc1	inactive	inactive

SMILES	Potency [1]	Potency [2]
COc1cccc(CNc2ccc(S(=O)(=O)Nc3ccccc3)cc2)c1O	inactive	inactive
NC(=O)c1ccnc2c(O)cccc12	inactive	inactive
O=C(CNC(=O)c1ccccc1)OC(C(=O)Nc1cc([N+](=O)[O-])ccc1F)c1ccccc1 (stereo not given)	inactive	inactive
CCOC(=O)C1CCN(C(=O)C2(NC(=O)Nc3ccccc3Cl)CCC2)CC1	inactive	inactive
COc1cccc(NS(=O)(=O)c2ccc3c(c2)CCC(=O)N3)c1	inactive	inactive
O=C(c1cc2sccc2n1Cc1ccccc1)N(CCc1ccc(O)c(O)c1)Cc1ccccc1	inactive	inactive
COc1ccc(C2c3c(ncn(Cc4ccccc4)c3=N)Oc3ccc4ccccc4c32)cc1OC (stereo not given)	inactive	inactive
N#Cc1nc(NC2CCCC2)c2ncn(-c3cc(F)cc(F)c3)c2n1	inactive	inactive
CCc1cccc(CC)c1NC(=O)c1nn(C)c2c1CCc1cnc(Nc3ccc(C(=O)NC4CCN(C)CC4)cc3OC(F)(F)F)nc1-2	inactive	inactive
Clc1ccccc1-c1ccc2ncnc(NCc3ccc4c(c3)OCO4)c2c1	inactive	inactive
CCOc1ccc(CCNC(=O)C2CCCCC2)cc1OCC	inactive	inactive
O=C(NCc1ccc(F)cc1)n1c(-c2ccccc2)c(P(=S)(c2ccccc2)c2ccccc2)c2ccccc21	inactive	inactive
C/C=C1\[C@H](O[C@@H]2O[C@H](CO)[C@@H](O)[C@H](O)[C@H]2O)OC=C(C(=O)OCCc2ccc(O)cc2)[C@H]1CC(=O)OCCc1ccc(O)cc1	inactive	inactive
Cc1ccc(-n2nc3c(N4CCCC(C(=O)NCc5ccccc5C)C4)nnc(C)c3c2C)cc1 (stereo not given)	inactive	inactive
O=C(O)c1ccc2c(c1)C(=O)N([C@H](Cc1ccccc1)C(=O)O)C2=O	inactive	inactive
O=C1Nc2ccccc2/C1=C\c1ccc(O)cc1	inactive	inactive
CN(C)CCOC(C)(c1ccccc1)c1ccc(Cl)cc1 (stereo not given)	inactive	inactive
Cc1cccc(-c2ccc3ncnc(NCc4cc(C)cs4)c3c2)c1	inactive	inactive
CC(C)(C)OC(=O)N1CCC(C(=O)Nc2ccc([S+](=O)([O-])Nc3nccs3)cc2)CC1	inactive	inactive
Fc1cccc(Nc2nc(-c3ccncc3)nc3ccccc23)c1	inactive	inactive
O=C(OCC#CCSc1nnc(-c2cccc3ccccc23)o1)c1sccc1Cl	inactive	inactive
Cc1nc(NC2CCCCC2)c2nc(-c3ccccc3)n(C(C)CN(C)C)c2n1 (stereo not given)	inactive	inactive

SMILES	Potency [1]	Potency [2]
O=C1c2ccccc2C(=O)N1c1noc2ccccc12	inactive	inactive
CC1=C[C@@H]2[C@H]3[C@@H]4O[C@@](C)(CC[C@H]4O)[C@H]3CC(=O)[C@]23C(=O)N[C@@H](CC(C)C)[C@@H]3[C@@H]1C	inactive	inactive
c1cncc(-c2ccc(CNc3nc(N4CCCC4)nc4ccccc34)cc2)c1	inactive	inactive
Cc1ccc(OCCn2c(CCNC(=O)Cc3cc(F)ccc3F)nc3ccccc32)cc1	inactive	inactive
CN1CCN(Cc2cc(COCc3ccccc3)c3cccnc3c2O)CC1	inactive	inactive
O=C(OCC#CCSc1nnc(-c2cccc3ccccc23)o1)c1ccc(OC(F)F)cc1	inactive	inactive
CCN(CC)CCCC(C)n1c(-c2ccccc2)nc2c(N(CCOC)CCOC)nc(C)nc21 (stereo not given)	inactive	inactive
O=C1CCc2cc(S(=O)(=O)Nc3cccc(Br)c3)ccc2N1	inactive	inactive
N#Cc1cc(NC(=O)Nc2nnc(-c3ccncc3)s2)ccc1-c1ccc[nH]1	inactive	inactive
Cc1cc(N[S+](=O)([O-])c2ccc(NC(=O)Cc3cccc(Cl)c3Cl)cc2)no1	inactive	inactive
FC(F)(F)c1cc(-c2ccc(CNc3nc(C4CCCC4)nc4ccccc34)cc2)ccn1	inactive	inactive
CN(C)c1cccc(-c2ccnc(N3CCC(C(N)=O)CC3)n2)c1	inactive	inactive
CCCn1c(C)nc2c(NCCCN(CC)CC)nc(C)nc21	inactive	inactive
Cc1scc2c1C(=O)NS2(=O)=O	inactive	inactive
Cc1ccc(NS(=O)(=O)c2ccc3c(c2)CC(=O)N3C)cc1C	inactive	inactive
CN1CCCC1CCNc1ncnc2ccc(-c3ccc4c(c3)OCO4)cc12 (stereo not given)	inactive	inactive
Cc1nc(CNc2ncnc3ccc(-c4sc(C)nc4C)cc23)cs1	inactive	inactive
N#Cc1cccc(S(=O)(=O)N2CCN(S(=O)(=O)c3ccc4c(c3)OCCO4)CC2)c1	inactive	inactive
Cc1ccc(S(=O)(=O)Nc2ccccc2C(=O)Nc2ncc(-c3ccccc3)s2)cc1	inactive	inactive
